In assay [1] the test system is Aerobactin synthetase IucA (Klebsiella pneumoniae hvKP1). Briefly: IucA enzyme inhibition, primary screen, biochemical, Spectrum library (AID 1346200).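 Also: 100% = wells without compound and 0% = wells lacking enzyme.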 The conditions noted are these: malachite green pyrophosphate, A620, at 8 µM, stronger effect = lower value.
In assay [2] the test system is Aerobactin synthetase IucA (Klebsiella pneumoniae, hypervirulent). Briefly: biochemical IucA inhibition screen of LOPAC library by absorbance (AID 1346212).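 Also: 100% = no compound wells and 0% = no enzyme wells.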 The settings on record: IucA enzyme assay, absorbance (OD) readout; stronger effect = lower value;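 tested at 8 µM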.
Assay [3] in a line: P. berghei load reduction in hepatocytes – cell-based, HepG2, luciferase luminescence, HepG2 viability, primary screen (AID 624349; in the data active = parasite load remaining mostly below about 12%, no sharp cut-off; inactive = mostly above about 10%;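 also: 100% = mean of DMSO negative control wells on the same plate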). The conditions noted are these: P. berghei liver stage in HepG2, luciferase luminescence, concentration not given here; parasite load remaining: stronger effect = lower value; viability: measured here: HepG2 viability without parasites.
Assay [4] can be described thus: viability loss with induced miR-34 in A549 – imaging, A549 dox-inducible miR-34, nuclei and caspase counts, primary screen (AID 1347080;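 active = compounds whose cell count with miR-34 switched on is under 0.7 times the count with it off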). The conditions noted are these: A549 miR-34 inducible, Hoechst nuclei count, 48 h.
The target of assay [5] is Mitogen-activated protein kinase 7 (Homo sapiens) (UniProt Q13164). Briefly: Gal4-ERK5 driven luciferase induction – cell-based, HTS, primary screen (AID 1508626;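 active = luciferase signal above three times the same-plate solvent-only control wells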;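 also: luciferase driven by Gal4-ERK5 fusion binding five Gal4 sites before minimal TATA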). The settings on record: HeLa Gal4-ERK5 transactivation, 18 h, at 5 µM, stronger effect = higher value.
Mitogen-activated protein kinase 7 (Homo sapiens), sequence (Q13164 whole entry, looked up, the tested form may be a part): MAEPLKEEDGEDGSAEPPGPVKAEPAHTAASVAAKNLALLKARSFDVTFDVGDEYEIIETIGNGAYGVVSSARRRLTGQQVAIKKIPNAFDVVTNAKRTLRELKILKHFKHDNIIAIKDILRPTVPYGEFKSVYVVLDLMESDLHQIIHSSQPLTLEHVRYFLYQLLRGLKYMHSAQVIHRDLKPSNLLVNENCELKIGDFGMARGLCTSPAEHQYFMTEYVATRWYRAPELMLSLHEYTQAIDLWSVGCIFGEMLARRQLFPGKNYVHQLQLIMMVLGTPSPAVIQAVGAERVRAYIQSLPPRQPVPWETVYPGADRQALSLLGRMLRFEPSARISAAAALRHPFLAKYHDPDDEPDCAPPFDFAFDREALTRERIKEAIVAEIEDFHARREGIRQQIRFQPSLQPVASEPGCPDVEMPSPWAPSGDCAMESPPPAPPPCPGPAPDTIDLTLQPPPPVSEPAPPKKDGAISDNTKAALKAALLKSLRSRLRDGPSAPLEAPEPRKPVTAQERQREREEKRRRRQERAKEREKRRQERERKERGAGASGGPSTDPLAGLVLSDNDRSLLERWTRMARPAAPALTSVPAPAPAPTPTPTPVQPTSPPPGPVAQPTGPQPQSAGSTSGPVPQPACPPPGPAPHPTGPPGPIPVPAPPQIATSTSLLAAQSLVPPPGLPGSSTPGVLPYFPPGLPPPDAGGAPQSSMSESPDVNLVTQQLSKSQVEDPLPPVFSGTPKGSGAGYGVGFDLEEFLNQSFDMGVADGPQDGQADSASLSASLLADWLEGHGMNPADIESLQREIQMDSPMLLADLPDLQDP
A short description of assay [6]: compounds altering circadian rhythm period length – cell-based, LOPAC library, luminescence reporter (AID 2774).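 Also: values are relative to mean of DMSO wells on each plate.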 The conditions noted are these: circadian reporter cells, at 7 µM, actives lie on both sides.
Assay [7] has as its system Hepatitis C virus NS3 helicase. In words: blockers of NS3h binding to ssDNA – biochemical, fluorescence polarization, LOPAC1280 library, primary screen (AID 687035; in the data active = inhibition above about 37%). The settings on record: Purified HCV NS3 helicase, Cy5-dT15 ssDNA binding fluorescence polarization; stronger effect = higher value; concentration not given here.
Assay [8] in a line: compounds altering Cy5-DNA-NS3h complex signal – biochemical, LOPAC1280, artefact control for HCV NS3 helicase inhibitor project (AID 687037). The conditions noted are these: Cy5-DNA-NS3h complex fluorescence interference counterscreen.
Assay [9] can be described thus: galactose survival enhancers in mitochondrial complex I cybrids – cell-based, galactose medium, ATP luminescence, primary screen (AID 1645843;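 active = z-score of at least 1.8 in each of two replicates, scored against plate mean and spread of sample wells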;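 also: positive z means more ATP and so rescue of galactose-driven cybrid death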). The settings on record: complex I mutant cybrid cells, 72 h, stronger effect = higher value.
[10] abbreviates: measured here: relative caspase fold change +Dox/-Dox.
Where [11] appears, read: measured here: total cells with miR-34 induction, stronger effect = lower value.
Setting [12] is: measured here: total cells without miR-34 induction.

Structures are written as SMILES. “And” between values parts separate entries of the source, which are not always exact repeats. Equal entries are not always repeated. Where a structure was tested more than once in an assay, its records may differ in their call. The source made the active and inactive calls. Unless noted, no rule for the calls is given here.

The values that follow come from PubChem BioAssay.

A word on the remaining activity: it is the signal under treatment as a percentage of the control signal. Take `C[N+](C)(C)CCCCCC[N+](C)(C)C`: in assay [1], the activity remaining is 122% (inactive). Besides, the remaining activity in [2] is 99.1% (inactive) and 87% (inactive).
Regarding `CCCC(CCC)C(=O)O`, the activity remaining in assay [1] was 108% (inactive). In assay [2], the remaining activity is 110% (inactive).
For `NS(=O)(=O)c1cc(C(=O)O)c(NCc2ccco2)cc1Cl`, the activity remaining in assay [1] is 105% (inactive). Also, the remaining activity in [2] was 97.8% (inactive).
For `C=Cc1c(C)c2cc3[nH]c(cc4nc(cc5nc(cc1[nH]2)C(C)=C5CCC(=O)O)C(CCC(=O)O)=C4C)c(C)c3C=C`, the activity remaining in [1] was 97.5% (inactive). Further, the remaining activity in assay [2] is 107% (inactive).
For `CN=C(N)NCCC[C@H](N)C(=O)O`, in assay [1], the activity remaining was 116% (inactive). In assay [2], the remaining activity was 111% (inactive).
Consider `O=C(c1ccccc1)c1ccc2n1CCC2C(=O)O` (stereo not given), for which, in [1], the activity remaining was 128% (inactive). In assay [2], the remaining activity was 120% (inactive).
The term viability denotes the share of living cells, or the viability signal relative to a control. Regarding `CC[C@@]1(C2O[C@@H](C3O[C@@](O)(CC)[C@H](C)C[C@@H]3C)C[C@@H]2C)CC[C@H]([C@]2(C)CCC3(C[C@H](O)[C@@H](C)[C@@H]([C@H](C)[C@@H](OC)[C@H](C)C(=O)O)O3)O2)O1` (stereo not given in full), in assay [3], the parasite load remaining is 17.9% (inactive). Moreover, in [3], the viability worked out at 72.8%. Besides, the activity remaining in assay [1] was 112% (inactive). The values for the fold change in [4] (stronger effect = lower value) and in assay [4] (setting [10]) were 1.04 (inactive) and 1.48, respectively. In addition, the cell count came to 3480 in [4] (setting [11]) and 3340 in assay [4] (setting [12]). Besides, the luciferase signal in [5] was 32 AU (inactive).
With `CC[N+](CC)(CC)CCOc1cccc(OCC[N+](CC)(CC)CC)c1OCC[N+](CC)(CC)CC`, in [1], the activity remaining is 96.2% (inactive). In addition, in [2], the remaining activity is 111% (inactive).
Take `CN=C(NC#N)NCCSCc1nc[nH]c1C`: the activity remaining in [1] was 98.9% (inactive). Further, the remaining activity in assay [2] is 116% (inactive).
In the same order, the values of `CCN(CC)CCOCCOC(=O)C1(c2ccccc2)CCCC1` are 93.9% (inactive) and 113% (inactive).
Usually inhibition stands for the drop in the measured response relative to a control, in per cent. With `CC(N)C(=O)OC(C)(C)Cc1ccc(Cl)cc1` (stereo not given), the period change in assay [6] was -0.005 h (inactive). Further, the inhibition in assay [7] is -4% (inactive). Moreover, in [8], the fluorescence ratio (interference) is 1 (inactive). Also, the activity remaining in assay [1] was 86.1% (inactive). Besides, in assay [2], the remaining activity was 119% (inactive). Further, the fold change in assay [4] (stronger effect = lower value) is 1.02 (inactive); in assay [4] (setting [10]), 1.79. The cell count is 10500 in assay [4] (setting [11]) and 10300 in assay [4] (setting [12]). Also, the z-score in assay [9] was -0.85 (inactive).
`N=C(N)c1ccc(OCCCCCOc2ccc(C(=N)N)cc2)cc1`: the activity remaining in assay [1] is 98.2% (inactive). Also, the remaining activity in [2] was 122% (inactive).
As to `COc1ccc(Cl)cc1C(=O)NCCc1ccc(S(=O)(=O)NC(=O)NC2CCCCC2)cc1`, the activity remaining in assay [1] was 91.3% (inactive). In addition, the remaining activity in [2] is 120% (inactive).
With `COc1ccccc1OCC(O)CN1CCN(CC(=O)Nc2c(C)cccc2C)CC1` (stereo not given), the activity remaining in assay [1] is 122% (inactive). Also, the remaining activity in assay [2] was 97.8% (inactive).
With `NC(=O)N1c2ccccc2C=Cc2ccccc21`, the activity remaining in assay [1] is 114% (inactive). The remaining activity in [2] was 102% (inactive).
Turning to `NC[C@H](O)c1ccc(O)c(O)c1`, in [1], the activity remaining was 107% (inactive). Also, the remaining activity in [2] is 118% (inactive).
For `CC1=C(/C=C/C(C)=C/C=C/C(C)=C/C(=O)O)C(C)(C)CCC1`, the activity remaining in [1] is 109% (inactive). Moreover, the remaining activity in assay [2] is 92% (inactive).
Consider `c1ccc2c(c1)CCCC2C1=NCCN1` (stereo not given), for which the activity remaining in assay [1] was 110% (inactive). Further, the remaining activity in [2] is 102% (inactive).
As to `O=C(O)c1cccnc1Nc1cccc(C(F)(F)F)c1`, the activity remaining in assay [1] was 117% (inactive). In addition, in assay [2], the remaining activity is 115% (inactive).
Turning to `CCCCCCCCCCCCCC(=O)O[C@@H]1[C@@H](C)[C@@]2(O)[C@@H](C=C(CO)C[C@]3(O)C(=O)C(C)=C[C@@H]23)[C@@H]2C(C)(C)[C@]12OC(C)=O`, the activity remaining in [1] was 115% (inactive). In assay [2], the remaining activity is 75.1% (inactive). The fold change in [4] (stronger effect = lower value) is 0.96 (inactive); in [4] (setting [10]), 1.01. In addition, the cell count in assay [4] (setting [11]) is 240; in [4] (setting [12]), 250.
Take `Cc1cc(N)c2ccccc2[n+]1CCCCCCCCCC[n+]1c(C)cc(N)c2ccccc21`: the activity remaining in [1] is 82.6% (inactive). The remaining activity in assay [2] was 105% (inactive).
As for `CC(=O)Oc1ccccc1C(=O)O`, the activity remaining in assay [1] was 109% (inactive). Moreover, in [2], the remaining activity was 118% (inactive).
`CC(=O)CCCCn1c(=O)c2c(ncn2C)n(C)c1=O`: in [1], the activity remaining was 82.4% (inactive). Further, in [2], the remaining activity is 123% (inactive).
As to `CC1OC1P(=O)(O)O` (stereo not given), the period change in assay [6] was -0.1 h (inactive). Besides, the inhibition in assay [7] was -2% (inactive). For the same compound, in assay [8], the fluorescence ratio (interference) is 1 (inactive). For the same compound, the activity remaining in [1] is 94.8% (inactive). In addition, the remaining activity in assay [2] is 105% (inactive). Further, the fold change is 1.08 (inactive) and 0.849 (inactive) in [4] (stronger effect = lower value); 1.1 and 5.83 in [4] (setting [10]). For the same compound, the cell count was 10700 and 11000 in assay [4] (setting [11]); 9890 and 12900 in [4] (setting [12]). The z-score in assay [9] is 0.665 (inactive).
`CN(C)CCOC(C)(c1ccccc1)c1ccccn1` (stereo not given): the activity remaining in assay [1] was 104% (inactive). Further, the remaining activity in assay [2] is 101% (inactive).
`CCn1cc(C(=O)O)c(=O)c2cc3c(cc21)OCO3`: the activity remaining in [1] is 109% (inactive). The remaining activity in assay [2] was 95.5% (inactive).
For `COC(=O)C1=C(C)NC(C)=C(C(=O)OC)C1c1ccccc1[N+](=O)[O-]`, in assay [1], the activity remaining was 100% (inactive). Moreover, the remaining activity in assay [2] was 115% (inactive).
